Compound activity (PubChem)
Compounds with a hit are over-represented: about 3.6% of the library has one in this group of screens.
HUVEC tox IL1B: toxic to HUVEC cells under IL-1B stimulation | HUVEC cell count loss, Hoechst imaging, IL-1B stimulated | cell count reduction, % at 2 µM | 0.41% of 94,000 active;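 active means cell count reduction more than 3 SD above the screen-wide mean, cut at about 70% in these data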
ERb coact inh: ER-beta (human) coactivator binding inhibition | TR-FRET ER-beta LBD / SRC1-Cy5 peptide binding; receptor agonist-loaded with 1 µM estradiol | Q92731 | inhibition, % at 25.6 µM | AID 633 | 1.3% of 86,000 active;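 active means compounds whose percent inhibition of the receptor-coactivator binding signal exceeds about 50% in the single-dose screen, limit read from the data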
IL1B NFkB inh: blocks IL-1B driven NFkB nuclear translocation in HUVEC cells | AID 796 | HUVEC IL-1B NFkB p65 nuclear translocation imaging | 0.43% of 94,000 active | inhibition, % at 2 µM;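 active means inhibition above about 30% together with a positive call from visual inspection of the well image, limit read from the data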;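 further: nuclear over cytoplasmic p65 intensity ratio measured by imaging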
IL1B NFkB pot: enhances IL-1B driven NFkB nuclear translocation. HUVEC IL-1B NFkB p65 nuclear translocation imaging. activation, % at 2 µM. 0.3% of 94,000 active;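 active means activation above 40%, about the mean plus 3 SD, also judged a hit on visual image review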;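 further: percent activation is computed from the nuclear over cytoplasmic p65 intensity ratio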
ERa SRC1 inh: blocks coactivator binding to human estrogen receptor alpha; P03372; TR-FRET ER-alpha LBD / SRC-1 peptide, estradiol-bound; inhibition, % at 25.6 µM; 1.7% of 86,000 active; AID 629; in the data active means inhibition above about 50%
Target sequence (P03372 whole entry, looked up, the tested form may be a part): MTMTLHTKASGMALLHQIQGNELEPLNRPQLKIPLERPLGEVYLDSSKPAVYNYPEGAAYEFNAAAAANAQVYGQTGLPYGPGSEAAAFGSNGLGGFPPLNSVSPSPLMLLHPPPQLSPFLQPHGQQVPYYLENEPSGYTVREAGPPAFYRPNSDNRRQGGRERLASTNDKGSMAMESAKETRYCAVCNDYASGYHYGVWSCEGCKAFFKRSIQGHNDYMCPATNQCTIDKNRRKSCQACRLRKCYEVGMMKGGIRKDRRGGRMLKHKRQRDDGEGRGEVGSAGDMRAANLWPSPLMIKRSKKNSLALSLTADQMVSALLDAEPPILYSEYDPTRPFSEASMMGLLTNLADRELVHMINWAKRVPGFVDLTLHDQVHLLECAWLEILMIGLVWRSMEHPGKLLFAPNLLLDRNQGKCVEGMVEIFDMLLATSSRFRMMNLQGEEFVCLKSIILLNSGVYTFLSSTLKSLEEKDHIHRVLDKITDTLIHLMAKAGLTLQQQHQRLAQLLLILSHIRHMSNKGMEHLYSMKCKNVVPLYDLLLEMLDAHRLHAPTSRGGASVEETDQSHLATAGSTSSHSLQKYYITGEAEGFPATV
ERa SRC1 pot: ER-alpha (human) coactivator binding potentiation | coactivator binding (% of control), % at 25.6 µM | AID 639 | 1.3% of 86,000 active | TR-FRET ERalpha-LBD/SRC-Cy5 coactivator binding, 2 h; 100 = basal binding, no effect | P03372; in the data active means activity above about 200%;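 further: binding measured in presence of low estradiol as agonist stimulus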
Numbers stand for hits; – = inactive; · = not tested or not shown; [ ] = dose if it differs, or a comment.

SMILES	HUVEC tox IL1B	ERb coact inh	IL1B NFkB inh	IL1B NFkB pot	ERa SRC1 inh	ERa SRC1 pot
O=C(Nc1nc(-c2cccnc2)cs1)c1ccc(S(=O)(=O)N2CCOCC2)cc1	–	–	–	–	–	–
CC(C)(C)c1ccc(CN2C3=NCCCN3c3ccccc32)cc1	75	–	–	–	–	–
O=C(O)c1cc(-c2ccco2)nc2ccc(Br)cc12	·	61.2	·	·	64.3	–
Cc1ccc(C(=O)N/C(=C\c2cccs2)C(=O)NCc2ccncc2)cc1	–	·	–	–	·	·
O=C(c1cccc(F)c1)N1CCN(C(=O)c2cc3ncc(Br)cn3n2)CC1	–	59	–	–	55	–
Nc1c(C(=O)Nc2ccc(Br)cc2)sc2nc(-c3ccco3)ccc12	–	·	–	–	·	·
Clc1cccc(CSC2=NCCCN2)c1	–	–	–	–	–	–
CCn1c2ccccc2c2nnc(SCC(=O)NC(C(=O)OC)C(C)C)nc21 (stereo unspecified)	·	–	·	·	–	–
CCn1c(Cc2ccc(OC)cc2)nnc1SCC(=O)N1CCN(c2ccccc2)CC1	–	–	–	–	–	591[fluorescence artefact?]
CCc1ccc(C(=O)/C=C/c2ccc([N+](=O)[O-])o2)cc1	–	–	44	–	–	–
CCn1c2ccccc2c2nnc(SCc3ccccc3)nc21	·	–	·	·	56.4[fluorescence artefact?]	–
O=C(NCCCO)c1ccc2[nH]c3c(c2c1)CCCC3	–	–	–	83	–	–
COc1cccc(OCC(=O)Nc2c(C(=O)Nc3ccc(OC)cc3OC)oc3ccccc23)c1	·	50[fluorescence artefact?]	·	·	73[fluorescence artefact?]	220[fluorescence artefact?]
O=C(Cn1ncc(Cl)c(Cl)c1=O)c1ccc(Cl)cc1	–	–	–	–	–	–
COc1ccc(N2CC(O)=C(c3n(C)c4ccccc4[n+]3C)C2=N)cc1	–	–	–	–	–	–
COc1ccc(-c2cc3nc4c(c(=O)n3[nH]2)CCC4)cc1	–	–	–	–	52[fluorescence artefact?]	–
CC1=C(C#N)C(c2cccnc2)C2=C(CC(C)(C)CC2=O)N1 (stereo unspecified)	·	–	·	·	–	–
CS(=O)(=O)c1nc(-c2cccs2)cc(C(F)(F)F)n1	–	–	31	–	–	–
CCOc1cccc(C(=O)Nc2cc(-c3nn4c(C)nnc4s3)ccc2C)c1	–	·	–	–	·	·
COc1cccc(-c2noc(C(C)n3nc(C)c([N+](=O)[O-])c3C)n2)c1 (stereo unspecified)	–	·	–	–	·	·
Cc1ccc(CSc2nc3ccccc3cc2C=O)cc1	73	·	36	–	·	·
Cc1ccccc1CS(=O)(=O)Cc1ccc(C(=O)NCc2cccnc2)o1	–	–	–	–	–	–
CSc1ccccc1NC(=O)c1cnccn1	–	–	–	–	56.5[fluorescence artefact?]	–
Cc1nc2cccc(C(=O)NCc3ccccc3)c2o1	–	–	–	–	63.6	–
CCc1ccc(OCC(=O)N2CCN=C2c2ccccc2)cc1	–	–	–	–	–	–
SMILES	HUVEC tox IL1B	ERb coact inh	IL1B NFkB inh	IL1B NFkB pot	ERa SRC1 inh	ERa SRC1 pot
Cc1ccc(S(=O)(=O)N/N=C/c2ccc(OCC(=O)Nc3ccccc3Cl)cc2)cc1	–	·	–	–	·	·
Cc1nc(N2CCc3ccccc32)[nH]c(=O)c1CCC(C)C	–	–	–	–	–	–
Cc1c2c(n3c(nc4ccccc43)c1C#N)N(Cc1ccccn1)CC2	·	–	·	·	–	–
Oc1ccccc1-c1nnc(SCCN2CCOCC2)n1Cc1ccccc1	–	59	–	–	–	–
Cc1nc(SCC(=O)c2ccccc2)c(C#N)c(-c2ccco2)c1C(=O)NCc1ccco1	·	–	·	·	–	236
COc1ccc2c(c1)OC13CCCCC1C2C(C(=O)c1ccccc1)C(=O)N3 (stereo unspecified)	–	–	–	–	–	–
O=C(Nc1ccc(N2CCCC2)cc1)c1cccc(F)c1	–	54.8[fluorescence artefact?]	–	–	–	–
COc1ccc(/C=N/Nc2ccccc2)cc1Cn1nc(C)c([N+](=O)[O-])c1C	–	–	–	–	–	–
CN(C)S(=O)(=O)c1ccc(C(=O)Nc2nc(-c3cccs3)cs2)cc1	·	–	·	·	–	–
O=C(Nc1cccc(Cl)c1Cl)c1ccncc1	–	–	–	–	53.8[fluorescence artefact?]	–
Cc1ccc(/C=c2\sc3nc(-c4cccnc4)nn3c2=O)cc1	–	–	–	–	69[fluorescence artefact?]	–
